The structures appear in SMILES notation. In all, about 340,000 compounds went through this assay and about 55 (0.02%) were called active.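 How the source made its calls: active means phage lysis inhibition, versus mean bacterial control, above a set limit; inconclusive means no clear call, values can overlap the other calls; inactive means the rest.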 The list is a sample of the results. Entries with a potency or affinity are not part of this list.

One may read the inhibition as the relative decrease from the control value, in per cent.

A short description of this test: protection from phage-mediated lysis, alamar blue read-out – E. coli UTI89, K1F phage, bacterial capsule biogenesis inhibitors (AID 488966).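 Further: capsule biogenesis inhibitors block K1F phage lysis so surviving cells raise fluorescence; higher fluorescence means more inhibition of phage lysis.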 Particulars: 2 h; inhibition: at 100 µM, hits give high values unless noted; series mostly up to 300 µM.
For the compound `Cc1ccc(NC(=O)N/C=C/c2ccco2)cc1`, the inhibition is -0.09% (inactive). Under `C/C(=N\NC(=O)C(O)c1ccccc1)c1ccc(Cl)cc1` (stereo not drawn) stands 0% (inactive). In the case of `CCOc1ccc(NC(=S)N2CCCC2)cc1`, the inhibition was 0.16% (inactive).

Regarding `CC(=O)Nc1ccc(Nc2ccc(S(=O)(=O)C(F)(F)F)cc2[N+](=O)[O-])cc1`, the inhibition was -2.27% (inactive). The figure for `c1ccc(C(c2nnnn2C2CCCCC2)N2CCc3ccccc3C2)nc1` (stereo not drawn) is 6.52% (inactive); for `O=C(NCc1cc([N+](=O)[O-])ccc1O)c1cccnc1Sc1ccc(Cl)cc1` it is 7.97% (inactive); for `Cc1nn(CC(=O)Nc2ccc(N3CCOCC3)cc2)c(C)c1Br` it is -0.525% [at 50 µM, hits give high values] (inactive). Regarding `O=C(Nc1ccncc1)Nc1cccc(F)c1`, the inhibition is 0.13% (inactive).

Take `CC(=O)NN=C1CCC(c2ccccc2)CC1` (stereo not drawn): the inhibition is 4.73% (inactive).

On to `COc1ccc(C(=O)OCC(=O)NC(C)CCc2ccccc2)cc1OC` (stereo not drawn), for which the inhibition is -0.14% (inactive).

As for `O=C(Cn1cnc(S(=O)(=O)N2CCCC2)c1)Nc1ccccc1`, the inhibition is 0.25% (inactive). `CCN(CC)c1ccc(C(=O)Nc2cccc(F)c2)cc1`: the inhibition is 2.12% (inactive). Take `COc1ccc(C(CNC(=O)c2cncc(Br)c2)N(C)C)cc1` (stereo not drawn): the inhibition was -0.11% (inactive). Under `O=C(Nc1cc2c3c(c1)CC(=O)N3CCC2)c1c(F)cccc1F` stands 1.43% [at 50 µM, hits give high values] (inactive); under `Cc1cccc(NC(=O)/C(C#N)=C/c2ccc(Cl)cc2)n1`, 0% (inactive); under `O=c1[nH]c2ccccc2c2ccc(Cl)cc12`, -0.77% (inactive).

Regarding `COc1ccccc1C(=O)NCCC(=O)NC1CCCCCC1`, the inhibition was 0.81% [at 50 µM, hits give high values] (inactive). With `COc1ccc2[nH]c3c(c2c1)CCN1C(=O)N([C@@H](C)C(=O)NCc2ccc(F)cc2)C(=O)[C@]31C`, the inhibition is 1.55% (inactive). Take `Cc1ccc(N2C(=O)C3C4CCC(O4)C3C2=O)c(OC(F)F)c1` (stereo not drawn): the inhibition was 2% [at 50 µM, hits give high values] (inactive).

For the compound `Cc1cc(C)n(CC(=O)NCc2ccccc2)c(=O)c1C#N`, the inhibition is 0.26% (inactive). Turning to `COc1ccccc1OCC(=O)NNC(=O)c1cccs1`, the inhibition is 5.22% (inactive).

`CCOC(=O)C1CCN(C(=O)CN(c2ccc3c(c2)OCO3)S(C)(=O)=O)CC1`: the inhibition is 0.52% (inactive). The figure for `Cc1ccc(NC(=O)CN(C)C(=O)COc2ncnc3ccc(Br)cc23)cc1` is 0.5% [at 50 µM, hits give high values] (inactive). As for `COc1cc(C2NC(=S)NC3=C2CCc2ccccc23)cc(OC)c1OC` (stereo not drawn), the inhibition is 0.64% [at 50 µM, hits give high values] (inactive). For the compound `COC(=O)c1sccc1NC(=O)Nc1cccc(Cl)c1Cl`, the inhibition was 0.2% (inactive).

For the compound `Cc1noc(/C=C/c2ccccn2)c1[N+](=O)[O-]`, the inhibition is 0.12% (inactive). With `Cc1ccc(CC(NC(=O)c2ccccc2)C(=O)NC(CC(C)C)C(=O)O)cc1` (stereo not drawn), the inhibition was 0.84% (inactive). Take `CCN1C(=O)N[C@@H](c2cccc(C(F)(F)F)c2)[C@@H](C(=O)OC)[C@H]1C`: the inhibition was 0.13% (inactive).

Consider `O=C(COC(=O)c1ccccn1)Nc1ncc(C(F)(F)F)cc1Cl`, for which the inhibition is 1.67% (inactive). Regarding `CCCCS(=O)CC(COC)OC(=O)c1ccccc1` (stereo not drawn), the inhibition was 0.21% (inactive). The figure for `O=C(Oc1coc(CSc2nnc(NC(=O)C3CC3)s2)cc1=O)c1ccccc1` is 4.85% (inactive); for `CCN(CC)c1ccc(NC(=O)c2ccc3c(c2)OCO3)cc1` it is 2.01% (inactive).

In the case of `CC(C)Nc1nc(SCC(=O)Nc2ccccc2)nc(N2CCOCC2)n1`, the inhibition was -0.955% [at 50 µM, hits give high values] (inactive). Take `COc1ccc(CNC(=O)CN2C(=O)CSc3ccc(S(=O)(=O)N4CCCCC4)cc32)cc1`: the inhibition is 0.13% (inactive).

With `Cc1cccc(NC(=O)Nc2ccncc2)c1`, the inhibition is 3.48% (inactive). In the case of `Cc1ccc(Sc2ncccc2C(=O)NCc2cc([N+](=O)[O-])ccc2O)c(C)c1`, the inhibition entry is “inactive”.

Regarding `CCOc1ccc(C(=O)C(CCC(CN(C)C)C(=O)c2ccc(OCC)cc2)CN(C)C)cc1` (stereo not drawn), the inhibition is 0.87% (inactive). Turning to `COc1ccc(C(=O)N2CCN(C)C(C)C2)cc1OC1CCN(C(C)=O)CC1` (stereo not drawn), the inhibition is -0.02% (inactive).

On to `CCCOc1ccc(C(=O)O)cc1`, for which the inhibition is -0.2% (inactive).

For the compound `COc1ccc(N2C(=O)C(CC(=O)Nc3ccccc3)N(Cc3cccs3)C2=O)cc1` (stereo not drawn), the inhibition is -4.46% (inactive). On to `COc1ccc(C[C@@H]2CN3C(=NC[C@@H]3Cc3ccc(O)cc3)N2C[C@H](C)NC(=O)CCC2CCCCC2)cc1`, for which the inhibition is 0.18% (inactive).

Regarding `O=C(O)CCC(=NNC(=O)c1cccc(S(=O)(=O)N2CCCCC2)c1)c1ccccc1`, the inhibition was 0.71% [at 50 µM, hits give high values] (inactive).

For `CCc1cc2cc(C)cc(C)c2nc1SCC(=O)Nc1cc(C)on1`, the inhibition is 0.23% (inactive). In the case of `C[C@H](NC(=O)c1nc[nH]c1C(=O)N[C@@H](CCCCNC(=O)OC(C)(C)C)C(=O)OC(C)(C)C)c1ccccc1`, the inhibition is 2.05% (inactive). `Cc1ccc(Sc2ncccc2C(=O)NCc2cc([N+](=O)[O-])ccc2O)cc1C`: the inhibition entry was “inactive”. For `Cc1c(N(C(=O)Nc2ccccc2)C2=NCC(C)S2)c(=O)n(-c2ccccc2)n1C` (stereo not drawn), the inhibition is 0.11% (inactive). As for `CCOC(=O)c1c(C)n(C)c2cc(-c3ccc(F)cc3)c(O)cc12`, the inhibition is 7.65% (inactive). Take `COc1ccccc1NC(=O)CN1C(=O)C(C)Oc2ccccc21` (stereo not drawn): the inhibition was -1.62% (inactive). Regarding `CCOc1ccc(S(=O)(=O)NCc2cccnc2)cc1C`, the inhibition is 0.14% (inactive).

Take `CSc1nnc(-c2cccn(Cc3cccc(Cl)c3)c2=O)o1`: the inhibition is 0.19% (inactive). In the case of `Cc1ccccc1C(=O)N=c1ccn(-c2nc3ccccc3nc2NS(=O)(=O)c2ccccc2)cc1`, the inhibition was 0.1% (inactive).

As to `CCC(OC(=O)c1nsc(Cl)c1Cl)C(=O)NCCOC` (stereo not drawn), the inhibition was -0.07% (inactive). `COc1ccc(NC(=O)CN2C(=O)/C(=C3\SC(=S)N(CCC(=O)O)C3=O)c3ccccc32)cc1`: the inhibition is 1.3% [at 50 µM, hits give high values] (inactive).

The record behind these values is PubChem BioAssay AID488966 (Southern Research Specialized Biocontainment Screening …, 2010).
